Experimental data from PubChem BioAssay (NCATS).
Several values for one entry are separate records, joined by “and”; a condition that tells them apart may be missing. Equal entries are not always repeated. Inconclusive results are not listed. A call without a number means that no potency is given here. Unmarked numbers belong to inactive results. Activity calls are given as the source filed them. The call rests on the fitted dose curve; in most records, active means well fitted curve in the direction sought with a large enough effect; inconclusive means small, poorly fitted or top-dose-only effect, or another doubt; inactive means no such curve, though single readings can be large; an effect the other way counts as inactive or inconclusive.

Assays:
[1] = Primary qHTS for inhibitors of nuclear receptor binding SET domain protein 2 (NSD2) in an isogenic RCH-ACV NSD2 p.E1099K mutant (9B) (AID 1645876); further: nearly all actives have a fitted effect of over 70% in size; further: potency means the concentration at half of the fitted maximal effect
[2] = Primary qHTS for inhibitors of nuclear receptor binding SET domain protein 2 (NSD2) in an RCH-ACV wild type WT cells (2C) (AID 1645877); further: nearly all actives have a fitted effect of over 70% in size; further: potency means the concentration at half of the fitted maximal effect
[3] = biological target: Glutathione peroxidase 1 (Homo sapiens) (UniProt P07203); experiment: Primary qHTS Assay for Inhibitors of Recombinant Selenoprotein Glutathione Peroxidase 1 (GPX1) (AID 1845191); further: nearly all actives have a fitted effect of over 65% in size
Sequence of Glutathione peroxidase 1 (Homo sapiens) (P07203 whole entry, looked up): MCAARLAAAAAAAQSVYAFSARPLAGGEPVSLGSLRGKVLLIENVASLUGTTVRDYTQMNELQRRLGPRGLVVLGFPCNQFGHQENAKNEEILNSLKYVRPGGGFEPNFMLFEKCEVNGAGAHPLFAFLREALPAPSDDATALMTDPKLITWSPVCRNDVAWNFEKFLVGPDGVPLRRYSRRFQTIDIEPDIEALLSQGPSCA
Summary of the method: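 10 nM GPX1 + cpd, 30 min RT; start w/ 1 mM GSH, 0.5 mM cumene hydroperoxide, 0.5 mM NADPH, 100 nM GR, 0.01% BSA; buffer 50 mM Tris-HCl pH 7.5, 2 mM EDTA, 150 mM NaCl; Fl 340/450, 0 & 15 min.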

[4] = biological target: Phospholipid hydroperoxide glutathione peroxidase GPX4 (Homo sapiens) (UniProt P36969); experiment: Primary qHTS Assay for Inhibitors of Recombinant Selenoprotein Glutathione Peroxidase 4 (GPX4) (AID 1845192); further: nearly all actives have a fitted effect of over 65% in size
Sequence of Phospholipid hydroperoxide glutathione peroxidase GPX4 (Homo sapiens) (P36969 whole entry, looked up): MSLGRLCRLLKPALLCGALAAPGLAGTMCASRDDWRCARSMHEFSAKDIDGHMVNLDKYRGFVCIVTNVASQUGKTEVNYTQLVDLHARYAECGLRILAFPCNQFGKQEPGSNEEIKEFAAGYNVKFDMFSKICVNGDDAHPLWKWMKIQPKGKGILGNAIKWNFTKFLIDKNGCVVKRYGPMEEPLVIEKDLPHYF
Summary of the method: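 NADPH consumption, followed by fluorescence at 340/450 nm between 0 and 15 min, reports GPX4 activity via coupled glutathione reductase (100 nM). Enzyme 200 nM was pre-exposed to compound 30 min; 0.5 mM cumene hydroperoxide and 1 mM GSH served as substrates.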

[5] = NCATS anti-infectives library activity on HEK293 viability as a counter-qHTS vs the C. elegans viability qHTS (AID 1745854);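 further: HEK293 cells exposed to compounds for 24 hr before the viability read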
Summary of the method: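 Compounds were acoustically plated (several concentrations, 1:5, final up to 41.7 uM), then 1500 HEK293 cells added per well and incubated 24 hr at 37C, 5% CO2. CellTiter-Glo was added and luminescence read after 10 min.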

With `S=P(N1CC1)(N1CC1)N1CC1` as the compound, how does the Potency [1] read?
The Potency was “inactive”.

What about the Potency [2] of the same compound?
Its Potency is “inactive”.

What about the Potency [3] of the same compound?
Its Potency is “inactive”.

What about the outcome [4] of the same compound?
The outcome was “inactive [at 0.409 µM]”.

With `Cn1c(=O)c2c(ncn2CC(O)CO)n(C)c1=O` (stereo not given) as the compound, how does the Potency [1] read?
The Potency was “inactive”.

And the Potency [2]?
The Potency was “inactive”.

And the Potency [3]?
Its Potency is “inactive”.

And the Potency [4]?
Its Potency is “inactive”.

What does the source list for `CNCC[C@H](Oc1cccc2ccccc12)c1cccs1`?
Potency [1]: 23.7 µM (active); Potency [2]: 23.7 µM (active); Potency [4]: inactive

What does the source list for `COc1cnc(NS(=O)(=O)c2ccc(N)cc2)nc1`?
Potency [1]: inactive; Potency [2]: inactive; Potency [4]: inactive

For `CN(C)CCc1c[nH]c2ccc(CS(=O)(=O)N3CCCC3)cc12`, which Potency [1] is on record?
Its Potency is “inactive”.

What about the Potency [2] of the same compound?
Its Potency is “inactive”.

What about the Potency [4] of the same compound?
Its Potency is “inactive”.

For `N[C@@H](Cc1ccc(O)c(O)c1)C(=O)O`, which Potency [1] is on record?
The Potency was “inactive”.

What about the Potency [2] of the same compound?
Its Potency is “inactive”.

What about the Potency [4] of the same compound?
The Potency was “inactive”.

With `COc1c(N2CCNC(C)C2)c(F)cc2c(=O)c(C(=O)O)cn(C3CC3)c12` (stereo not given) as the compound, how does the Potency [1] read?
The Potency was “inactive”.

And the Potency [2]?
The Potency was “inactive”.

What about the Potency [3] of the same compound?
Its Potency is “inactive”.

And the Potency [4]?
Its Potency is “inactive”.

Which Potency [1] does the source give for `CNS(=O)(=O)Cc1ccc2[nH]cc(CCN(C)C)c2c1` here?
Its Potency is “inactive”.

What about the Potency [2] of the same compound?
The Potency was “inactive”.

What about the Potency [3] of the same compound?
The Potency was “inactive”.

What about the Potency [4] of the same compound?
The Potency was “inactive”.

What does the source list for `Oc1c(Cl)cc(Cl)c2cccnc12`?
Potency [1]: 3.76 µM (active); Potency [2]: 3.32 µM (active); Potency [4]: inactive

For `CC(C)C[C@H](NC(=O)[C@H](CCc1ccccc1)NC(=O)CN1CCOCC1)C(=O)N[C@@H](Cc1ccccc1)C(=O)N[C@@H](CC(C)C)C(=O)[C@@]1(C)CO1`, which Potency [1] is on record?
Its Potency is 7.5 nM (active) and 10.5 nM (active).

What about the Potency [2] of the same compound?
Its Potency is 6 nM (active) and 5.3 nM (active).

What about the Potency [4] of the same compound?
The Potency was “inactive”.

For `OC(Cn1cncn1)(Cn1cncn1)c1ccc(F)cc1F`, which Potency [1] is on record?
The Potency was “inactive”.

And the Potency [2]?
The Potency was “inactive”.

What about the Potency [3] of the same compound?
Its Potency is “inactive”.

And the Potency [4]?
The Potency was “inactive”.

Which Potency [1] does the source give for `NS(=O)(=O)c1cc2c(cc1Cl)NC(C(Cl)Cl)NS2(=O)=O` (stereo not given) here?
Its Potency is “inactive”.

And the Potency [2]?
The Potency was “inactive”.

What about the Potency [3] of the same compound?
The Potency was “inactive”.

And the Potency [4]?
The Potency was “inactive”.

For `CN(CCOc1ccc(CC2SC(=O)NC2=O)cc1)c1ccccn1` (stereo not given), which Potency [1] is on record?
Its Potency is “inactive”.

What about the Potency [2] of the same compound?
Its Potency is “inactive”.

What about the Potency [4] of the same compound?
The Potency was “inactive”.

For `CC(C)C1CCC(C(=O)N[C@H](Cc2ccccc2)C(=O)O)CC1` (stereo not given in full), which Potency [1] is on record?
The Potency was “inactive”.

What about the Potency [2] of the same compound?
The Potency was “inactive”.

What about the Potency [4] of the same compound?
Its Potency is “inactive”.

Which Potency [1] does the source give for `COc1nc(N)nc2c1ncn2[C@@H]1O[C@H](CO)[C@@H](O)[C@@H]1O` here?
The Potency was 5.31 µM (active).

What about the Potency [2] of the same compound?
The Potency was 6.68 µM (active).

And the Potency [3]?
The Potency was “inactive”.

And the Potency [4]?
The Potency was “inactive”.

What does the source list for `Nc1ccc(S(=O)(=O)Nc2ccccn2)cc1`?
Potency [1]: inactive; Potency [2]: inactive; Potency [3]: inactive; Potency [4]: inactive

Which Potency [1] does the source give for `CN(Cc1cc(Br)cc(Br)c1N)C1CCCCC1` here?
The Potency was “inactive”.

What about the Potency [2] of the same compound?
Its Potency is “inactive”.

And the Potency [3]?
Its Potency is “inactive”.

What about the Potency [4] of the same compound?
The Potency was “inactive”.

For `O=c1cc(O)c(Cl)c[nH]1`, which Potency [1] is on record?
Its Potency is “inactive”.

What about the Potency [2] of the same compound?
The Potency was “inactive”.

And the Potency [3]?
The Potency was “inactive”.

What about the Potency [4] of the same compound?
The Potency was “inactive”.

Which results are given for `CCOCC(O)COc1ccc(NC(=O)CC[S+](C)C)cc1` (stereo not given)?
Potency [1]: inactive; Potency [3]: inactive; Potency [4]: inactive

With `N=C(N)c1ccc(OCCCCCOc2ccc(C(=N)N)cc2)cc1` as the compound, how does the Potency [1] read?
The Potency was 4.73 µM (active) and 3.72 µM (active).

What about the Potency [3] of the same compound?
Its Potency is “inactive”.

And the Potency [4]?
The Potency was “inactive”.

Which Potency [1] does the source give for `CO[C@@]12[C@H](COC(N)=O)C3=C(C(=O)C(C)=C(N)C3=O)N1C[C@@H]1N[C@@H]12` here?
The Potency was “inactive”.

What about the Potency [3] of the same compound?
Its Potency is “inactive”.

What about the Potency [4] of the same compound?
Its Potency is “inactive”.

With `CCCN[C@H]1CCc2nc(N)sc2C1` as the compound, how does the Potency [1] read?
Its Potency is “inactive”.

What about the Potency [3] of the same compound?
Its Potency is “inactive”.

And the Potency [4]?
Its Potency is “inactive”.

With `Nc1[nH]c(=O)ncc1F` as the compound, how does the Potency [1] read?
The Potency was “inactive”.

What about the Potency [3] of the same compound?
Its Potency is “inactive”.

And the Potency [4]?
Its Potency is “inactive”.

For `O=S(=O)(c1cccc2cnccc12)N1CCCNCC1`, which Potency [1] is on record?
Its Potency is “inactive”.

And the Potency [5]?
Its Potency is “inactive”.

What about the Potency [3] of the same compound?
The Potency was “inactive”.

And the Potency [4]?
Its Potency is “inactive”.

For `CCC(=O)O[C@]1(C(=O)CCl)[C@@H](C)C[C@H]2[C@@H]3CCC4=CC(=O)C=C[C@]4(C)[C@@]3(F)[C@@H](O)C[C@@]21C`, which Potency [1] is on record?
The Potency was 23.5 µM (active).

And the Potency [3]?
Its Potency is “inactive”.

What about the Potency [4] of the same compound?
Its Potency is “inactive”.

With `CCN(C)C(=O)Oc1cccc([C@H](C)N(C)C)c1` as the compound, how does the Potency [1] read?
Its Potency is “inactive”.

And the Potency [3]?
Its Potency is “inactive”.

What about the Potency [4] of the same compound?
Its Potency is “inactive”.

What does the source list for `COc1ccc(C(=O)CC(=O)c2ccc(C(C)(C)C)cc2)cc1`?
Potency [1]: inactive; Potency [3]: inactive; Potency [4]: inactive

Which Potency [1] does the source give for `CS(=O)(=O)c1ccc([C@@H](O)[C@@H](CO)NC(=O)C(Cl)Cl)cc1` here?
The Potency was “inactive”.

What about the Potency [3] of the same compound?
The Potency was “inactive”.

And the Potency [4]?
The Potency was “inactive”.

For `CCOC(=O)[C@H](CCc1ccccc1)N[C@H]1CS[C@H](c2cccs2)CN(CC(=O)O)C1=O`, which Potency [1] is on record?
Its Potency is “inactive”.

And the Potency [3]?
Its Potency is “inactive”.

And the Potency [4]?
The Potency was “inactive”.

With `Cc1nnc(NS(=O)(=O)c2ccc(N)cc2)s1` as the compound, how does the Potency [1] read?
The Potency was “inactive”.

What about the Potency [3] of the same compound?
The Potency was “inactive”.

And the Potency [4]?
The Potency was “inactive”.

With `Cc1nnc(C(=O)NC(C)(C)c2nc(C(=O)NCc3ccc(F)cc3)c(O)c(=O)n2C)o1` as the compound, how does the Potency [1] read?
Its Potency is “inactive”.

What about the Potency [5] of the same compound?
The Potency was “inactive”.

What about the Potency [3] of the same compound?
The Potency was “inactive”.

What about the Potency [4] of the same compound?
Its Potency is “inactive”.
